Source: PubChem BioAssay (several laboratories)
Sampled rows, rich in hits. Any-hit rate of the full collection: about 4.6%.
HIF-2a inh – HIF-2a inhibition; 786-0 RCC cells HIF-2a reporter, luciferase luminescence, overnight; inhibition, % at 18.8 µM; 360,000 compounds, 0.72% hits; AID 624352;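 active means inhibition of the luminescence signal of 40% or more relative to plate controls, in a single-dose primary screen at 18.75 µM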
Peg3 prom inh – inhibitors of Peg3 promoter. inhibition, % at 20 µM. AID 588405. HeLa PEG-Prom luciferase reporter, luminescence, overnight. 360,000 compounds, 1.7% hits;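 active means inhibition of at least 50% at 20 µM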
ABHD5 PLIN5 PPI – ABHD5-PLIN5 protein interaction inhibition; Q00G26+Q8WTS1; Split G. princeps luciferase complementation, luminescence, 4 h; inhibition, % at 4 µM; 360,000 compounds, 0.78% hits;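 active means inhibition above the mean inhibition across every tested compound plus 3 SD, cut at about 22% in these data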;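 further: 0% = DMSO only wells and the 100% control is not disclosed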
Target sequence (Q00G26 whole entry, looked up): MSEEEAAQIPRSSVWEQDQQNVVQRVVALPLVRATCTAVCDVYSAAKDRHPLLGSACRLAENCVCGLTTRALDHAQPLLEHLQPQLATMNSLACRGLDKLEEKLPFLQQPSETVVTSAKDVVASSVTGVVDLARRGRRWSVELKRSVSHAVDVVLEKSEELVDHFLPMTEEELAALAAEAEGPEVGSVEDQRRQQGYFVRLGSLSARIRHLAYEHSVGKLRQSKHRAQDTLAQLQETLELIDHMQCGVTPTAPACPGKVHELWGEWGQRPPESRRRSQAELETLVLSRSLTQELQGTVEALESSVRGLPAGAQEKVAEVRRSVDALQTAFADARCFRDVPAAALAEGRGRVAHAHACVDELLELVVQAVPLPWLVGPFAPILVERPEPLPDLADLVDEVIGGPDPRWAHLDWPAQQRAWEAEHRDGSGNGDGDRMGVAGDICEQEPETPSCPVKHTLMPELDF
Target sequence (Q8WTS1 whole entry, looked up): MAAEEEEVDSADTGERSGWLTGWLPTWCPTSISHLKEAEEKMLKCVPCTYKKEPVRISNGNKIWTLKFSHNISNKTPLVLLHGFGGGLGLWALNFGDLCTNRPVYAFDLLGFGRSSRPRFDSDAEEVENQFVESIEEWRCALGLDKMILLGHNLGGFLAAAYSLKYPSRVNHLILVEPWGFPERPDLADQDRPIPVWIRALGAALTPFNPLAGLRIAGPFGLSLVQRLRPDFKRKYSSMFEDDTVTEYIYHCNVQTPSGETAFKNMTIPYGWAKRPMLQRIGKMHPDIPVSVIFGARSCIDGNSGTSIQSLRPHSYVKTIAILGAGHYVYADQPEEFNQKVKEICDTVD
KKLEB tox – reduces viability of KKLEB cystic fibrosis airway cells. 360,000 compounds, 0.36% hits. activity change (cytotoxicity), % at 5 µM. AID 602141. KKLEB CF airway cells viability, ATPlite luminescence, overnight; hits give low values; cells stimulated with P. aeruginosa culture filtrate;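 active means corrected activity change at or below -50% at 5 µM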
CF NFkB block – inhibitors of cystic fibrosis induced NF-kB. KKLEB NF-kB-GFP reporter, PAF-induced, GFP fluorescence overnight. inhibition, % at 5 µM. 360,000 compounds, 0.86% hits;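 active means at least 50% inhibition at 5 µM, scaled per plate between neutral and stimulator controls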;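 further: PAF is a Pseudomonas aeruginosa culture filtrate used as stimulus; plate controls were PAF-stimulated DMSO wells for no effect and unstimulated DMSO wells for full effect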
Mdm2-MdmX inh – human Mdm2/MdmX binding inhibition; O15151+Q00987; AID 485346; SaOS-2 split-luciferase Mdm2/MdmX complementation, luminescence; 330,000 compounds, 3% hits; inhibition, % at 8 µM;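 active means inhibition of at least 50% at 8 µM in the primary screen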
CF NFkB conf – CF NF-kB inhibition confirmation, single concentration. shares compounds with CF NFkB block. KKLEB CF airway cells, PAF-induced NF-kB-GFP fluorescence, overnight. inhibition, % at 5 µM. 1,300 compounds, 64% hits. AID 602472; in the data active means inhibition above about 40%;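 further: stimulus PAF is a Pseudomonas aeruginosa filtrate and not platelet activating factor; plate controls were DMSO wells with stimulus for no effect and unstimulated DMSO wells for full effect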
* = called active by the depositor; . = no result shown.

SMILES	HIF-2a inh	Peg3 prom inh	ABHD5 PLIN5 PPI	KKLEB tox	CF NFkB block	Mdm2-MdmX inh	CF NFkB conf
CCCn1c(SCC(=O)N(C)C2CCCCC2)n[nH]c1=O	-11	4	-5	-4	9	.	.
C=C1CC[C@@H]2[C@](C)(CO)[C@H](O)CC[C@@]2(C)[C@@H]1C/C=C1/C(=O)OCC1O (stereo partly drawn)	22	-20	8	-19	54*	.	15
Cc1cccc(OC(C)C(=O)Nc2nc(-c3ccncc3)cs2)c1 (stereo not drawn)	0	12	2	-7	-9	11	.
COc1ccc(C2CNC(=O)C2)cc1OC1CCCC1 (stereo not drawn)	4	-10	2	-14	52*	2	55*
CCOc1ccc(NC(=O)Cn2ncc3ccccc32)cc1	-182	-183	-6	5	-11	-19	.
S=c1[nH]nc(-c2ccncc2)n1/N=C/C(Cl)=C\c1ccccc1	-134	-83	19	-13	73*	0	78*
C[C@@H](c1ccccc1)N1C[C@H](COCc2ccccc2)Oc2cc(N3CC[C@H](N(C)C)C3)ccc2S1(=O)=O	-3	.	14	.	.	.	.
COc1cc(C(=O)N/N=C/c2coc3ccc(Cl)cc3c2=O)ccc1O	19	0	10	-15	61*	28	39
O=C1CCC(N2C(=O)c3ccccc3C2=O)C(=O)N1 (stereo not drawn)	-6	4	1	18	76*	26	12
CCC(=O)OC1(C(=O)CCl)[C@@H](C)C[C@H]2[C@@H]3CCC4=CC(=O)C=C[C@]4(C)[C@@]3(F)[C@@H](O)C[C@@]21C (stereo partly drawn)	26	5	6	-7	76*	5	18
O=C(Nc1ccncc1)C1COc2ccccc2O1 (stereo not drawn)	-12	-4	-7	13	8	17	.
COc1ccc(-c2[nH]n(-c3ccc([N+](=O)[O-])cc3)c(=O)c2C=NCc2ccccc2)cc1	20	24	5	-28	50*	32	23
CC(=O)c1cccc(-c2ccnc3c2CC(C(=O)Nc2ccc(Cl)c(C(F)(F)F)c2)O3)c1 (stereo not drawn)	-2	18	-15	-9	-1	.	.
O=C1C=C(c2ccccc2C(F)(F)F)C[C@@H](c2ccc3c(c2)OCO3)C1	-1	12	-2	-19	30	2	.
Cc1nn(-c2nccs2)c2c1C(=O)CC(C)(C)C2Br (stereo not drawn)	9	50	0	2	51*	.	61*
CSc1ccccc1NC(=O)CN(C)CC(=O)c1c(C)[nH]c2ccccc12	27	19	10	6	-2	9	.
O=c1cc(-c2ccc([N+](=O)[O-])cc2)c2ccc(O)cc2o1	11	49	1	14	53*	22	25
COc1ccc(C(=O)CSc2nnc(CNc3ccc(C)cc3C)o2)cc1	-8	-3	3	0	21	19	.
Cc1ccc(C)c(NC(=S)NC(NC(=O)N(C)C)C(Cl)(Cl)Cl)c1 (stereo not drawn)	3	6	-7	3	9	14	.
CCN(Cc1ccccc1)S(=O)(=O)c1ccc(C(=O)N(CCCN(C)C)c2nc3ccc(F)cc3s2)cc1	-1	2	13	1	13	47	.
CSc1ccc(/C=C(\C#N)C(=O)NC2CCCCC2C)cc1 (stereo not drawn)	-2	-18	19	-29	53*	16	17
O=C(NCc1cccnc1)c1ccc(Cn2c(=S)[nH]c3ccc(Br)cc3c2=O)cc1	11	-6	0	-42	52*	17	38
CCOC(=O)N1CCC2CC1c1cc(-c3cccc(OC)c3)ccc12 (stereo not drawn)	-14	2	-2	-2	5	.	.
C[C@]12CCC(O)CC1CCC1C2CC[C@]2(C)C(c3cc(C(F)(F)F)n[nH]3)CCC12 (stereo partly drawn)	36	101*	5	-37	56*	29	71*
CCOc1ccc(CCN2C(=O)C(=O)N([C@@H](CC(C)C)CN3CCC[C@H]3CN3C(=O)C(=O)NC[C@@H]3CC(C)C)C[C@@H]2Cc2ccc(O)cc2)cc1	10	.	9	.	.	.	.
SMILES	HIF-2a inh	Peg3 prom inh	ABHD5 PLIN5 PPI	KKLEB tox	CF NFkB block	Mdm2-MdmX inh	CF NFkB conf
CCCNC(=O)C1(C)CCN(C(=O)c2ccc3c(c2)CCO3)C1 (stereo not drawn)	6	16	12	4	-8	.	.
CC(=O)c1c(C)[nH]c(C(=O)COC(=O)c2ccc(C)s2)c1C	-28	-135	7	26	64*	-30	7
COc1cc(OC)cc(-c2c(C#Cc3ccsc3)c3cc(-c4cccc5[nH]cc(C=O)c45)ccc3n2C)c1	-42	54*	5	-14	73*	41	-33
COc1cccc(-c2c(C(=O)N/N=C/c3sccc3C)nnn2-c2nonc2N)c1	20	39	-3	-10	50*	32	35
CC(C)CC1C(=O)N(Cc2cn(Cc3ccco3)nn2)CCS(=O)(=O)N1Cc1ccc(-c2ccc(Cl)cc2)cc1 (stereo not drawn)	-5	42	2	-23	65*	.	41*
CC(C(=O)N(C)C1CCS(=O)(=O)C1)N1C(=O)/C(=C/c2ccc(F)cc2)SC1=S (stereo not drawn)	-10	25	-2	11	-4	35	.
COc1ccccc1NC(=O)CC(c1ccc(OC(C)C)cc1)c1ccccc1OC (stereo not drawn)	36	13	-3	-6	12	10	.
O=C1NC[C@@H](CCCCN2C[C@H](Cc3ccccc3)N(Cc3ccccc3)C(=O)C2=O)N(Cc2ccccc2)C1=O	2	.	15	.	.	.	.
Cc1ccc(-c2cccc(C(=O)NCc3ccccc3)n2)c2ccccc12	2	16	-14	-13	53*	-4	31
CC(C)N1C(=O)S/C(=C/c2ccc3c(c2)n(C)c(=O)n3C)C1=O	-82	-56	0	5	-60	45	.
O=C(O)c1cccc(NC(=S)NC(NC(=O)c2ccco2)C(Cl)(Cl)Cl)c1 (stereo not drawn)	7	-1	9	-3	5	20	.
C[C@@H]1CN([C@@H](C)CO)C(=O)c2cc(NS(C)(=O)=O)ccc2O[C@H]1CN(C)Cc1ccc(Oc2ccccc2)cc1	-9	0	-9	6	10	28	.
Cc1ccc([C@H]2N[C@]3(CCCN(Cc4ccc(F)cc4)C3=O)[C@H]3C(=O)N(Cc4ccccc4)C(=O)[C@@H]23)cc1	11	17	-2	-7	14	.	.
CCn1c2ccccc2c2nc3ccccc3nc21	-104	-59	2	1	-94	-12	.
CCOC(=O)c1ccc(NC(=O)Nc2nncs2)cc1	-148	-268	-3	-22	66*	.	81*
COc1ccc2ccc(O)c(CN3CCN(S(=O)(=O)c4cccc(C(F)(F)F)c4)CC3)c2c1	17	-1	21	-30	70*	-5	29
CCOC(=O)c1cc(OC(=O)Cc2ccc(OC)c(S(=O)(=O)N3CCOCC3)c2)cc(C(=O)OCC)c1	-21	-8	4	-7	22	.	.
